Source: PubChem BioAssay (NCATS)
Values joined by “and” are separate entries in the source; they are usually repeats but may differ in a detail not shown here. Equal values may be shown once. Records with an inconclusive call do not appear. Active and inactive are the calls of the source. Calls follow the shape of the dose curve; as a rule, active = well fitted curve in the direction sought with a large enough effect; inconclusive = small, poorly fitted or top-dose-only effect, or another doubt; inactive = no such curve, though single readings can be large; an effect the other way counts as inactive or inconclusive.

Legend:
[1] = molecular target: Cellular tumor antigen p53 (Homo sapiens) (UniProt P04637); assay: Primary qHTS for small molecule compounds that upregulate eGFP-tagged delta133p53alpha (in N-terminal) cells. (AID 2060322); details: NCI-H358 eGFP-delta133p53alpha fluorescence, 24 h; activation: stronger effect = higher value; also: nearly all actives have a fitted effect of over 75% in size; also: potency is read from the fitted curve at half-maximal effect;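 as to activation: series mostly up to about 56 µM; 0% = DMSO vehicle and 100% = reference activator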
Method in brief: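 NCI-H358 cells pre-induced 24 h with 10 ng/ml doxycycline to express N-terminal eGFP-delta133p53alpha, then dosed 24 h at 37C without doxycycline; fixed, Hoechst-stained, GFP intensity by laser scanning cytometry, normalized to DMSO (0%) and 57.5 uM 5-azacytidine (100%).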

[2] = qHTS for Inhibitors of the Aldehyde Dehydrogenase Family (ALDH1A2, ALDH1A3, ALDH2, ALDH3A1) (AID 2061307); also: nearly all actives have a fitted effect of over 50% in size; as to activity change, negative = inhibition: % is scaled to controls: 0 for no effect and ±100 for the full control effect
[3] = molecular target: Aldehyde dehydrogenase, mitochondrial (Homo sapiens) (UniProt P05091); assay: qHTS for Inhibitors of the Aldehyde Dehydrogenase Family (ALDH2) Primary screen (AID 2061308);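 also: plate controls were vehicle for no effect and reference inhibitor for full effect; nearly all actives have a fitted effect of over 55% in size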
[4] = molecular target: Retinal dehydrogenase 2 (Homo sapiens) (UniProt O94788); assay: qHTS for Inhibitors of the Aldehyde Dehydrogenase Family (ALDH1A2) Confirmation screens (AID 2061314); also: nearly all actives have a fitted effect of over 65% in size; also: potency is read from the fitted curve at half-maximal effect
[5] = molecular target: Retinaldehyde dehydrogenase 3 (Homo sapiens) (UniProt P47895); assay: qHTS for Inhibitors of the Aldehyde Dehydrogenase Family (ALDH1A3) Confirmatory screens (AID 2061311); also: nearly all actives have a fitted effect of over 60% in size; also: potency is read from the fitted curve at half-maximal effect; as to activity change, negative = inhibition: % is scaled to controls: 0 for no effect and ±100 for the full control effect
[6] = molecular target: Retinaldehyde dehydrogenase 3 (Homo sapiens) (UniProt P47895); assay: qHTS for Inhibitors of the Aldehyde Dehydrogenase Family (ALDH1A3) Primary screen (AID 2061315); also: potency is read from the fitted curve at half-maximal effect;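 as to activity change, negative = inhibition: plate controls were DMSO vehicle for no effect and reference inhibitor for full effect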
[7] = BET inhibitor-based combinations targeting novel dependencies in MECOM-rearranged (r) AML: SET-2 cell line (AID 2202231); details: SET-2 AML cells viability, CellTiter-Glo luminescence, 48 h; viability: stronger effect = lower value, series mostly up to about 46 µM;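 also: plate controls were DMSO treated cells for no effect and wells without cells for full effect; nearly all actives have a fitted effect of over 35% in size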
Method in brief: (§1)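 A 48 hr incubation preceded viability reading by CellTiter-Glo, with 15 min room-temperature development. Dose series had 11 points; normalization used DMSO and empty wells; AUC was computed and mean-centered per line as Z-AUC.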

[8] = BET inhibitor-based combinations targeting novel dependencies in MECOM-rearranged (r) AML: MV-4-11 cell line (AID 2202233);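 also: plate controls were DMSO for no effect and blank wells for full effect; nearly all actives have a fitted effect of over 45% in size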
Method in brief: (§2)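 Each compound is tested in an 11-point concentration series against 500 seeded cells/well for 48 hr. The luminescent viability signal is normalized to DMSO and blank wells, then reduced to AUC and a cell-line-centred Z-AUC.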

[9] = BET inhibitor-based combinations targeting novel dependencies in MECOM-rearranged (r) AML: HNT-34 cell line (AID 2202234);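 also: plate controls were vehicle wells for no effect and cell-free wells for full effect; nearly all actives have a fitted effect of over 35% in size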
Method in brief: as §2

[10] = BET inhibitor-based combinations targeting novel dependencies in MECOM-rearranged (r) AML: UCSD-AML1 cell line (AID 2202235);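 also: series mostly up to about 46 µM; plate controls were DMSO vehicle wells for no effect and blank wells for full effect; nearly all actives have a fitted effect of over 40% in size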
Method in brief: as §2

[11] = BET inhibitor-based combinations targeting novel dependencies in MECOM-rearranged (r) AML: AML-191 cell line (AID 2202236;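 also: plate controls were vehicle wells for no effect and wells without cells for full effect; nearly all actives have a fitted effect of over 35% in size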)
Method in brief: as §1

[12] = BET inhibitor-based combinations targeting novel dependencies in MECOM-rearranged (r) AML: AML-194 cell line (AID 2202237;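 also: plate controls were vehicle wells for no effect and wells without cells for full effect; nearly all actives have a fitted effect of over 40% in size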)
Method in brief: as §1

[13] = molecular target: Retinaldehyde dehydrogenase 3 (Homo sapiens) (UniProt P47895); assay: qHTS for Inhibitors of the Aldehyde Dehydrogenase Family (ALDH1A3) Validation screen (AID 2061312); also: nearly all actives have a fitted effect of over 45% in size; also: potency is read from the fitted curve at half-maximal effect; as to activity change, negative = inhibition: % is scaled to controls: 0 for no effect and ±100 for the full control effect
[14] = molecular target: Aldehyde dehydrogenase 1A1 (Homo sapiens) (UniProt P00352); assay: qHTS for Inhibitors of the Aldehyde Dehydrogenase Family (ALDH1A1) Confirmatory screens (AID 2061316); also: potency is read from the fitted curve at half-maximal effect; nearly all actives have a fitted effect of over 65% in size

Chain of Cellular tumor antigen p53 (Homo sapiens) (P04637 whole entry, looked up): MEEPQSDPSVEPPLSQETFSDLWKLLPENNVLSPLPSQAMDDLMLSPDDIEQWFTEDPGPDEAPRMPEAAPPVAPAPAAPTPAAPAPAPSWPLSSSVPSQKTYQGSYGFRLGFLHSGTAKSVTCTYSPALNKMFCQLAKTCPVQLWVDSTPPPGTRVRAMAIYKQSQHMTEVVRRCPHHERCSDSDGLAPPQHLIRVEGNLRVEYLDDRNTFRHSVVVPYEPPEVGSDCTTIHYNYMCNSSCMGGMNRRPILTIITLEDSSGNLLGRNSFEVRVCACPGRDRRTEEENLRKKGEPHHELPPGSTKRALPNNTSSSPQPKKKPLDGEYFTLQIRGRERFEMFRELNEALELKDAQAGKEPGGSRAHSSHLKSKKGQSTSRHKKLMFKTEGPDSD

COc1ccc(CCO[C@@H]2O[C@H](CO[C@H]3OC[C@](O)(CO)[C@H]3O)[C@@H](OC(=O)/C=C/c3ccc(O)c(O)c3)[C@H](O[C@@H]3O[C@@H](C)[C@H](O)[C@@H](O)[C@H]3O)[C@H]2O)cc1OC
inactive: activation [1] 16% | Potency [2] | Potency [3] | Potency [4]

CC(O)CCC1C(CO[C@@H]2O[C@H](CO)[C@@H](O)[C@H](O)[C@H]2O)CC(O)CC1(C)C (stereo partly specified)
active: Potency [5] 3.92 µM | Potency [6] 6.31 µM
inactive: activation [1] 5.34% | Potency [2] | Potency [3] | Potency [4]

COC(=O)C1=CO[C@@H](O[C@@H]2O[C@H](COC(=O)/C=C/c3cc(OC)c(O)c(OC)c3)[C@@H](O)[C@H](O)[C@H]2O)[C@@H]2C(CO)=CC[C@H]12
inactive: activation [1] -16.8% | Potency [2] | Potency [3]

CCN(Cc1cc(Nc2nc(C)cn3c(-c4cn[nH]c4)cnc23)sn1)C(C)(C)CO
inactive: Potency [2] | Potency [3] | Potency [6]
active: Potency [1] 16.9 µM | Potency [5] 12.7 µM | Potency [4] 31.8 µM

O=C(O)c1ccccc1C(=O)Nc1ccc(-c2ccccc2)cc1
active: Potency [4] 10.1 µM
inactive: activation [1] -8.49% and 5.67% | Potency [2] | Potency [3] | activity change, negative = inhibition [5] -21.1% [at 0.0073 µM] | Potency [6] | viability [7] 116% | Potency [8] | Potency [9] | Potency [10] | Potency [11] | Potency [12]

OC[C@H]1O[C@@H](OC(CCCCc2ccc(O)cc2)CCc2ccc(O)cc2)[C@H](O)[C@@H](O)[C@@H]1O (stereo partly specified)
inactive: activation [1] -9.92% | Potency [2] | Potency [3]

O=C(NCC(=O)N1CCCC1)Nc1ccc2ccccc2c1
active: Potency [2] 5.04 µM | Potency [5] 1.01 µM | Potency [13] 3.55 µM | Potency [6] 2.82 µM | Potency [14] 7.98 µM
inactive: activation [1] -2.86% | Potency [3]

Cc1cc(Nc2ccc(NC(=O)c3ccc(Nc4ccnc5ccccc45)cc3)cc2)nc(N)n1
inactive: Potency [2] | Potency [3] | Potency [13] | Potency [6]
active: Potency [1] 10.9 µM

CC/C=C/C(O)C(O)C1=C(C)C(=O)C2(O1)C(=O)NC(OC)(C(=O)c1ccccc1)C2O (stereo unspecified)
inactive: activation [1] 15.3% | Potency [2] | Potency [3] | Potency [4] | Potency [6]
